Bioassay records (PubChem)
Rows were chosen to be rich in hits. Some 7.7% of all compounds tested hit in one or more screens of this group.
Giardia FBPA inh = qHTS Assay for Inhibitors of Fructose-1,6-bisphosphate Aldolase from Giardia Lamblia; A8B2U2; purified Giardia FBPA; Potency, µM (titrated, usually from 59.6 µM), most hits filed as inhibitors; hit rate 0.71% among 290,000; AID 2451, 2010; note: nearly all actives have a fitted effect of over 55% in size
Target sequence (A8B2U2 whole entry, looked up): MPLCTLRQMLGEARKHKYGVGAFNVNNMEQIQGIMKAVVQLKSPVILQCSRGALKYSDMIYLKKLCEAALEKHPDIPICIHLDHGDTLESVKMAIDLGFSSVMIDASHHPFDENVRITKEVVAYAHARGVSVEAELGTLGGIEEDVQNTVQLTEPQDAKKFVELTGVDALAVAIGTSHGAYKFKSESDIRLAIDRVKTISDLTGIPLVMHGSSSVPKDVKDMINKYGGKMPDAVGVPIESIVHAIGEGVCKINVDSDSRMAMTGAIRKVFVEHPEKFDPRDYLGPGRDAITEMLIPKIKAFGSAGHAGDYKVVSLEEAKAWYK
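Giardia FBPA (40 nM reagent) was preincubated 10 min at RT with compound (up to 57.5 uM final), then substrate plus GAPDH/TPI/NAD/arsenate coupling system with diaphorase/resazurin was added; resorufin fluorescence (525/598 nm) was read after 20 min.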
Sm TGR block = qHTS Assay for the Inhibitors of Schistosoma Mansoni Peroxiredoxins. purified TGR, DTNB reduction, TNB absorbance 405 nm. Potency, µM (top dose mostly 114 µM), most hits filed as inhibitors. Schistosoma mansoni thioredoxin glutathione reductase (TGR), Q962Y6. hit rate 3% among 360,000; note: nearly all actives have a fitted effect of over 60% in size
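TGR 20 nM + NADPH 100 uM (dispensed conc.), cpd preinc 15 min RT; start with NADPH (500 uM addition) then DTNB (15 mM addition). Kinetic TNB absorbance, 405 nm filter. Four-parameter Hill fit across titration.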
RE007 growth inh = qHTS Assay for Inhibitors of the HIV-1 protein Vpr; S. pombe RE007 Vpr strain, BacTiter-Glo ATP luminescence, 24 h; Potency, µM (titrated, usually from 92.2 µM), actives largely listed as inhibitors; hit rate 0.21% among 360,000; AID 651644, 2012; active = well fitted falling curve with a large enough effect; inconclusive = small, poorly fitted or top-dose-only effect; inactive = no such curve, though single readings can be large or run the other way; note: nearly all actives have a fitted effect of over 50% in size
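Fission yeast strain RE007, carrying one chromosomally integrated HIV-1 vpr copy, was seeded at OD 0.01 in PMG+AL medium with 23 nL pinned compound. After 24 h at 30 °C and 99% humidity, viability was read by BacTiter-Glo luminescence.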
FMDV antiviral = High Throughput Screening for Foot and Mouth Disease Virus Antivirals | FMDV antiviral cell-based qHTS | Potency, µM (titrated, usually from 57.9 µM), usual class: inhibitors | hit rate 1.2% among 410,000 | AID 1159524, 2015; calls by dose curve; tested in HEK293T cells; note: read-out not given here; nearly all actives have a fitted effect of over 45% in size
Tb PYK inh = qHTS of Trypanosoma Brucei Inhibitors. pyruvate kinase (Trypanosoma brucei), Q57TT1. TbPYK enzyme, Kinase-Glo Plus ATP luminescence, 45 min. Potency, µM (doses to about 76.8 µM), actives largely listed as inhibitors. hit rate 0.12% among 410,000; note: nearly all actives have a fitted effect of over 50% in size
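Enzyme and substrate buffer are dispensed first and compound is pin-transferred. ADP at 130 uM final then starts the reaction, which runs 45 min at room temperature. Detection reagent is added for 10 min before luminescence is imaged.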
HCMV inh = qHTS Assay for inhibitors of the human cytomegalovirus (HCMV). HFF cells, HCMV-luciferase reporter, 72 h; active compounds read low. activity change, negative = inhibition, % at 57.5 µM. hit rate 4.5% among 410,000. AID 1259415, 2018; in the data active = activity change below about -60%; inconclusive = no clear call, values can overlap the other calls; inactive = above about -39%
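HFF cells seeded 16 h at 37C, treated with compounds, infected with luciferase-reporter HCMV at MOI 1 PFU/cell; luciferase read at 72 h post infection, normalized to buffer-only and Salinomycin controls.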
Hits are given with their value; – = inactive; ? = inconclusive; · = no result given; [ ] = dose if it differs, or a comment. Unless noted, calls come from the whole dose curve; as a rule, active = well fitted curve in the direction sought with a large enough effect; inconclusive = small, poorly fitted or top-dose-only effect, or another doubt; inactive = no such curve, though single readings can be large; an effect the other way counts as inactive or inconclusive.

SMILES | Giardia FBPA inh | Sm TGR block | RE007 growth inh | FMDV antiviral | Tb PYK inh | HCMV inh
O=C(c1cscn1)N1CCOc2ccc(CN3CCC(Oc4cccnc4)CC3)cc2C1 | · | · | · | – | · | ·
CCOc1ccc(OCCCCn2ccnc2)cc1 | – | – | – | – | – | -61.1
Cc1cc2c([nH]c3ccccc32)c2c1OC(C)(C)C=C2 | – | – | ? | – | – | –
COC(=O)[C@H](CC(C)C)N(Cc1ccccc1)S(=O)(=O)N(Cc1ccccc1)[C@@H](CC(C)C)C(=O)OC | · | · | – | ? | – | -69
Cn1cc(S(=O)(=O)N2CCCCCC2)cc1C(=O)N1CCN(c2ccccc2F)CC1 | · | – | · | – | – | –
c1ccc(-n2cnc3cc(NCc4ccco4)ccc32)cc1 | – | – | – | – | – | -86.3
CCc1ccc(NC(=O)C(=O)NCC(c2cccnc2)N2CCN(c3ccc(F)cc3)CC2)cc1 (centres undefined) | · | – | · | – | – | –
CC(/C=N\NC(=O)Cn1c(C)nc2ccccc21)=C\c1ccccc1 | – | – | – | ? | – | -85.8
O=C(CSc1ccc(-c2cccnc2)nn1)Nc1ccc(F)cc1F | · | 7.1µM | – | – | – | –
CCOc1cc(/C=N/NC(N)=O)cc(Br)c1OCc1ccccc1F | – | – | – | ? | – | –
CCCCCCSc1ccc(-c2nc3ccc(C)cn3c2NCc2ccccc2)cc1OC | · | – | – | – | – | –
COc1ccc(N(Cc2cc(=O)[nH]c3ccccc23)C(=O)c2ccco2)cc1 | – | 31.6µM | – | – | – | –
COc1ccc(C(=O)Oc2ccc[nH]c2=O)cc1 | – | – | · | – | – | –
COc1ccccc1CCc1nc2ccccc2n1C1CCN(C(=O)c2cn3ccsc3n2)CC1 | · | · | · | – | · | ·
COc1ccc(OC)c(CN2CCCC(c3nc(C)ncc3-c3ccc(F)cc3)C2)c1 (centres undefined) | · | · | · | – | · | ·
NC(c1csc(Nc2ccc(C(F)(F)F)cn2)n1)C1CCCCC1 (centres undefined) | · | · | –[18.4 µM] | – | – | -102
O=C(N/N=C/c1ccc(O)cc1)c1ccc(NC(=O)c2ccccc2Br)cc1 | – | – | – | – | – | –
CCCc1nc2c(sc3nc4c(cc32)COC(C)(C)C4)c(=O)n1CCN(C)C | – | – | – | – | – | –
Cc1ccc(NC(=O)COC(=O)C(NS(=O)(=O)c2ccc(Cl)cc2)C(C)O)cc1C (centres undefined) | – | 45µM | – | ? | – | –
CCNC(=O)c1sc2ncnc(NCCCN3CCOCC3)c2c1C | · | · | · | – | · | ·
CCOc1ccc(NC(=O)c2ccc(-c3cccc(Cl)c3C)o2)cc1 | · | – | · | – | – | –
COc1ccc(-c2nc(CS(=O)CC(=O)NCc3ccc(Cl)cc3)c(C)o2)cc1OC (centres undefined) | – | 45µM | – | – | – | –
O=C(NC1CCCCC1)c1ccc(CS(=O)Cc2ccccc2Cl)o1 (centres undefined) | · | 45µM | – | – | – | –
COC(=O)c1ccc(NC(=O)CSc2ccc(-c3sc(-c4ccccc4)nc3C)nn2)cc1 | · | – | · | – | – | ?
Cn1c(-[n+]2c(-c3ccccc3)cc(-c3ccccc3)cc2-c2ccccc2)nc2cc([N+](=O)[O-])ccc21 | ? | 45µM | – | – | – | –
SMILES | Giardia FBPA inh | Sm TGR block | RE007 growth inh | FMDV antiviral | Tb PYK inh | HCMV inh
Cc1ccc(C(=O)c2oc3ccccc3c2NC(=O)c2cc(-c3ccccc3O)n[nH]2)cc1 | – | – | – | – | – | -63
CC(C)[C@H](NC(=O)OC(C)(C)C)C(=O)N1CCC(C(=O)N[C@@H](C)C(=O)Nc2ccc(F)cc2)CC1 | – | – | – | – | – | –
COC(=O)c1ccc(-n2nnc(-c3nsc(NC(=O)c4ccc(Cl)cc4)n3)c2C)cc1 | · | – | · | – | – | –
COc1ccc(OC)c(NC(=O)c2cc(C3CC3)nc3c2c(C)nn3-c2ccc(C)cc2)c1 | · | – | · | – | – | –
CCOC(=O)c1cccc(-c2ccc(C=O)o2)c1 | – | 50µM | – | – | – | –
COc1ccc(CN2CCCC(c3nc(-c4ccncc4)ncc3-c3ccccc3)C2)cc1OC (centres undefined) | · | · | · | – | · | ·
CN1OC(C)(CC(=O)NCc2ccccc2F)N=C1c1ccccc1Cl (centres undefined) | · | · | · | · | · | –
Cc1ccc2nc(CN3CCN(S(=O)(=O)c4ccc(F)cc4)CC3)oc2c1 | · | – | · | – | – | –
CCCCNC(=O)C1(C)CCC(=O)N1CCOC (centres undefined) | · | · | – | – | – | –
CC1(C)OC(c2ccccc2)=C/C(=C\C=N\NC(=O)c2ccncc2)O1 | – | – | – | – | – | -64
CC(=O)c1ccc2c(c1)C1C(Cl)C(Sc3ccccc3[N+](=O)[O-])CC1C(c1ccccc1[N+](=O)[O-])N2 (centres undefined) | ? | – | – | – | – | -88
CCOC(=O)c1nc(S(C)(=O)=O)ncc1Cl | – | 8.9µM | – | · | – | -70
COc1ccc(C(=O)NC(=S)Nc2ccc(S(=O)(=O)Nc3cc(OC)ncn3)cc2)cc1 | – | 20µM | – | – | – | –
CN(C)CC1CCCCC1OC(=O)c1ccc(Br)cc1 (centres undefined) | – | – | – | – | – | –
O=C(c1ccc(S(=O)(=O)NCC2CCCO2)cc1)N1CCN(c2cccc(Cl)c2)CC1 (centres undefined) | – | – | – | ? | – | -70.1
O=C(CNC(=S)N(Cc1ccccc1F)C1CCCCC1)NCC1CCCO1 (centres undefined) | – | – | – | – | – | -61.1
COc1ccc(NC(=O)Nc2nnc(N(C)C3CCCCC3)s2)c(OC)c1 | · | – | · | – | – | –
Cc1nc2cc(-c3ccccc3)sc2c(=O)n1N | – | – | ? | 7.1µM | 10µM | -89
CCOC(=O)COc1ccc(Br)cc1/C=C1\SC(N)=NC1=O | – | – | – | – | – | –
COC(=O)C1=C(C)N(Cc2ccccc2)C(=NCc2cccc(C(F)(F)F)c2)N[C@H]1c1cccc(C(F)(F)F)c1 | – | – | – | 39.8µM | – | ·
O=C(Nc1ccc(Oc2ccccc2)cc1)C1CC1 | – | – | – | – | – | ?
COc1cccc(/C=N/n2c(N)c(S(=O)(=O)c3cccs3)c3nc4ccccc4nc32)c1OC | – | – | – | – | – | -81
COc1ccccc1/C=C/C(=O)c1cc(Br)ccc1OC(=O)c1ccco1 | · | · | – | ? | – | –
O=C(CN1CCCN(Cc2ccccc2Cl)S1(=O)=O)Nc1ccc2c(c1)OCCO2 | · | – | · | – | – | –
CC(=O)c1ccc(S(=O)(=O)N2CCN(c3ccnc4cc(Cl)ccc34)CC2)cc1 | · | · | – | ? | – | -70
COC(=O)C1=C(C)N(Cc2ccc(C(F)(F)F)cc2)C(=NCc2ccccc2)NC1c1ccccc1 (centres undefined) | · | · | · | · | · | -91.6
